Assay outcomes (PubChem)
Rows were chosen to be rich in hits. Some 0.97% of all compounds tested hit in one or more screens of this group.
RecA intein inh: blocks M. tuberculosis RecA intein splicing | P9WHJ3 | cell-free RecA intein splicing, fluorescence | inhibition, % (test concentration not listed) | hit rate 0.75% among 290,000 | AID 2221; in the data active = inhibition above about 30%
FadD28 binding: blocks FadD28 binding to the bisubstrate probe | AID 588549 | fluorescence polarization | hit rate 0.22% among 360,000 | inhibition, % at 12.5 µM; in the data active = inhibition above about 8.5%, passing the limit was not always enough
Rv3671c inh: inhibits the M. tuberculosis serine protease Rv3671c; inhibition, % at 5.96 µM; hit rate 0.048% among 320,000; in the data active = inhibition above about 38%;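 note: extracellular domain of Rv3671c used as enzyme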
Target sequence (P9WHR9 whole entry, looked up, the tested form may be a part): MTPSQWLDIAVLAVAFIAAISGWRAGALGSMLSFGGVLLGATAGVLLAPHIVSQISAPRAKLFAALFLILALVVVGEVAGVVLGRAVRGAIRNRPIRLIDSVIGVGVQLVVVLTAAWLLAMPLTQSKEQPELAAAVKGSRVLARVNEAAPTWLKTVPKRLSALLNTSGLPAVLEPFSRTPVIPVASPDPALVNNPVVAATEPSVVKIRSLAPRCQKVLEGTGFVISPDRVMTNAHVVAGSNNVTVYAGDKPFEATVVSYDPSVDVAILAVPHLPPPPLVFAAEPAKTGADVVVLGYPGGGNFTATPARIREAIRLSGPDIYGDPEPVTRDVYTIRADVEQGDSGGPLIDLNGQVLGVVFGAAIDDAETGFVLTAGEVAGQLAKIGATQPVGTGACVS
TcdB GH inh: TcdB glycohydrolase inhibition; AID 652162; inhibition, % at 9.99 µM; P18177; TcdB glycohydrolase enzymatic assay, plate reader; hit rate 0.24% among 350,000; in the data active = inhibition above about 10%
BioA inh: inhibitors of Mycobacterium tuberculosis BioA enzyme; purified M. tuberculosis BioA enzyme, plate reader; inhibition, % at 9.99 µM; hit rate 0.096% among 360,000; AID 602481; in the data active = inhibition above about 40%
UGM FP inh: Mtb UDP-galactopyranose mutase inhibition; P9WIQ1; purified UGM, fluorescence polarization probe displacement; inhibition, % at 10 µM; hit rate 0.06% among 320,000; AID 504406; in the data active = inhibition above about 10%, passing the limit was not always enough
Hits are given with their value; - = inactive; . = no result given.

SMILES	RecA intein inh	FadD28 binding	Rv3671c inh	TcdB GH inh	BioA inh	UGM FP inh
Cc1nn(C)c(C)c1C1C(C#N)=C(N)Oc2n[nH]c(C)c21 (stereo unspecified)	43.5	-	-	.	-	-
COc1ccc(-c2nc(-c3cccs3)c(-c3cccs3)[nH]2)cc1O	-	11.3	-	.	-	-
COc1ccc(-c2nnc(OC)c3ccccc23)cc1	-	-	-	-	-	-
COc1cc(NC(=O)CCc2nnc3ccc(N4CCN(c5cccc(OC)c5)CC4)nn23)cc(OC)c1	-	-	-	-	-	-
CC(C)c1csc(CN2CCN(Cc3ccc(F)c(F)c3)C(CCO)C2)n1 (stereo unspecified)	-	-	-	-	.	-
COc1cccc(NC(=O)N2CC(=O)N3[C@@H](CO)[C@@H](c4ccc(C#CC5CCCC5)cc4)[C@@H]3C2)c1	.	.	.	-	.	.
COc1cc(/C=C(\C#N)c2nc3ccc(C)cc3[nH]2)cc([N+](=O)[O-])c1O	.	30	.	-	.	.
CCOCCCn1c(=O)c2ccccc2n2c(=S)[nH]nc12	-	-	-	25	-	-
C=CCNC(=O)[C@H]1[C@@H]2C(=O)O[C@@H](c3ccccc3)[C@@H](c3ccccc3)N2[C@@H](c2ccc(OCCO)cc2)[C@]12C(=O)Nc1ccccc12	.	.	.	-	-	.
Cc1cc(C(=O)N/N=C/c2cccnc2)n[nH]1	-	-	-	-	-	-
Cc1ccccc1NC(=S)N=Nc1c(O)n(C)c2ccc(S(=O)(=O)N3CCOCC3)cc12	41	-	-	.	-	-
O=C1NN(c2ccc(Cl)cc2)C(=O)/C1=C\c1ccc(-c2cccc(C(=O)O)c2)o1	.	23	.	-	.	.
CC1(C)O[C@@H]2[C@H](O1)[C@@H](COS(=O)(=O)O)O[C@H]2n1c(=S)[nH]c2c(=O)[nH]c(N)nc21	.	-	-	12	-	-
CN(C)CC#Cc1ccc([C@H]2[C@@H](CO)N3CCCCN(C(=O)C4CCCC4)C[C@@H]23)cc1	.	.	.	-	-	.
CCn1c(O)c(N=Nc2cccc(S(=O)(=O)N3CCOCC3)c2)c(=O)n(CC)c1=S	59.0	-	-	-	.	-
CC1=NN(c2ccc(Cl)cc2)C(=O)C1C(c1ccccc1O)c1c(C)[nH]n(-c2ccc(Cl)cc2)c1=O (stereo unspecified)	-	-	-	.	.	-
CCC(=O)c1ccc(OCC(=O)c2ccc3c(c2)NC(=O)CO3)cc1	-	-	-	-	.	-
COC(=O)CCC(=O)OC1(C)C(=O)C2=CN(CCCCO)C(c3ccc(OC)cc3)=CC2=C(Br)C1=O (stereo unspecified)	48	.	-	.	.	-
COc1ccc(NC(=O)N(C)C[C@H]2OCCCC[C@@H](C)Oc3ccc(NC(=O)C4CCCCC4)cc3C(=O)N([C@@H](C)CO)C[C@H]2C)cc1	.	.	.	-	-	.
CN1C(=O)c2cc(NC(=O)c3ccc(F)c(F)c3)ccc2OC[C@@H]2O[C@H](CC(=O)O)CC[C@@H]21	.	.	.	.	-	.
COc1ccc(CN(C)C[C@H]2OCCCC[C@@H](C)Oc3ccc(NC(=O)CCC(F)(F)F)cc3C(=O)N([C@@H](C)CO)C[C@@H]2C)cc1	.	.	.	-	-	.
COc1ccc(-c2ccc3c(c2)O[C@@H](CN(C)Cc2ccccc2C(=O)O)[C@@H](C)CN([C@@H](C)CO)S3(=O)=O)cc1	.	.	.	-	-	.
CCC(=O)Nc1ccc2c(c1)OC[C@H](C)N(C(=O)NC(C)C)C[C@@H](C)[C@@H](OC)CN(C)C2=O	.	.	.	11.2	-	.
CC12CCC(=O)N1C(C(=O)OCc1c(Cl)cccc1Cl)CS2 (stereo unspecified)	-	-	-	12	-	-
Cc1noc(C)c1NC(=O)Nc1ccc2c(c1)CC(=O)N([C@@H](C)CO)C[C@H](C)[C@H](CN(C)CC1CCCCC1)O2	.	.	.	-	-	.
SMILES	RecA intein inh	FadD28 binding	Rv3671c inh	TcdB GH inh	BioA inh	UGM FP inh
CC1=C([C@H](O)CCc2ccccc2)[C@H](CO)n2c(=O)n(-c3ccccc3)c(=O)n2C1	.	.	.	-	-	.
COc1ccccc1C#Cc1ccc([C@H]2[C@H](CO)N3CCCCN(C(=O)C4CC4)C[C@@H]23)cc1	.	.	.	-	-	.
C[C@H]1CCCCO[C@H](CN(C)C(=O)Nc2ccc(C(F)(F)F)cc2)[C@@H](C)CN([C@@H](C)CO)C(=O)c2cc(NC(=O)Nc3ccc4c(c3)OCO4)ccc2O1	.	.	.	-	-	.
CN(CC(=O)Nc1cccc(F)c1)C(=O)Cn1c(=O)cnc2ccccc21	-	55	-	-	.	-
COc1ccccc1/C=C/C1(C(=O)NC2CCCC2)CC(=O)N1c1ccc(C)cc1 (stereo unspecified)	34	-	-	.	.	-
CCOC(=O)N1CCC(c2cc(=O)n3[nH]c(-c4ccccc4)cc3n2)CC1	-	-	-	24	-	-
O=C(Cc1ccncc1)NCC[C@@H]1CC[C@H](NC(=O)C2CCCCC2)[C@H](CO)O1	.	.	.	-	-	.
Cc1ncc(C(O)c2ccc(N(C)C)cc2)n1Cc1ccccc1 (stereo unspecified)	.	-	.	-	-	.
COc1ccc(NC(=O)N2CC3(C2)CN(C(=O)C2CCC2)[C@H](CO)c2c3c3ccc(OC)cc3n2C)cc1	.	.	.	-	.	.
CCOc1cc(C2C(C#N)=C(N)Oc3n[nH]c(CC)c32)ccc1OCCN1CCOCC1 (stereo unspecified)	50	-	-	.	-	-
CC1(C)CC(=O)C2=C(C1)c1c(ccc3ccccc13)NC2c1ccc(C(=O)O)cc1 (stereo unspecified)	-	-	-	-	-	-
COc1ccc(NC(=O)CN(C)C(=O)c2cccc(NS(=O)(=O)c3ccc(Br)cc3)c2)cc1	-	-	-	16	.	-
O=c1/c(=C/c2ccccn2)sc2nc3ccccc3n12	-	-	-	.	.	.
CC(C)CC(=O)O/N=C1\C(=O)N(Cc2ccc(Cl)cc2)c2ccc([N+](=O)[O-])cc21	-	.	77.5	.	.	-
C[C@H](CO)N1C[C@H](C)[C@@H](CN(C)CC2CC2)Oc2ccc(NC(=O)Cc3ccccc3)cc2C1=O	.	.	.	-	.	.
CCOc1ccc(NC(=S)Nc2ccc3nsnc3c2)cc1	-	-	-	.	.	-
COc1ccccc1C=C1SC(=S)NC1=O	.	-	.	10.6	.	.
Cc1cccc(C)c1NC(=S)N=Nc1c(O)n(C)c2ccc(S(=O)(=O)N3CCOCC3)cc12	46	-	-	.	.	-
C[C@@H]1CCCCO[C@H](CN(C)CC2CC2)[C@H](C)CN([C@@H](C)CO)C(=O)c2cc(NC(=O)Cc3ccccc3)ccc2O1	.	.	.	-	-	.
COc1cc(/C=C/c2ccc3cccc(O)c3n2)cc(OC)c1OC	-	13	-	-	-	-
CCC(=O)N[C@@H]1CC[C@H](CCn2cc(C3CC3)nn2)O[C@H]1CO	.	.	.	-	-	.
CCCc1c(-c2ccc(O)cc2)nn(-c2ccc(O)cc2)c1-c1ccc(O)cc1	51	-	-	.	-	-
CC1=NN(c2ccc(C)cc2C)C(=O)C1C(c1ccccc1O)C1C(=O)N(c2ccc(C)cc2C)N=C1C (stereo unspecified)	77.6	-	-	.	-	-
CCCCn1c(N)c(C(=O)NCc2cccs2)c2nc3ccccc3nc21	75.5	-	-	.	-	-
O=C(O)c1cc(N/N=C/c2c(O)ccc3ccccc23)ccc1Cl	-	20	-	-	-	-
CCOC1=C/C(=C/c2c(N)n3nc(-c4ccccc4)sc3nc2=O)C=CC1=O	-	16	.	-	.	.
COc1cc(/C=C2/C(=O)N(c3ccc(Br)cc3)N=C2C)cc(OC)c1OC	62.9	-	.	-	-	.
Cn1c2ccccc2c(=O)n2c(=O)c3ccccc3cc12	93	.	-	.	.	-
